“And” between values parts separate entries of the source, which are not always exact repeats. Identical values can stand only once. Screen size: about 5,500 compounds; about 2,000 (36%) were called active. Roughly 18% stayed inconclusive and do not appear here. Rule as the data show it: active = normalized growth mostly below about 0.91 (no sharp cut-off); inconclusive = no clear call, values can overlap the other calls; inactive = mostly above about 0.92. Some of the results follow.
Test: chemical genetic growth profiling, strain panel (AID 1159580);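 also: tested at 20 µM; growth read once vehicle control cultures reached saturation at 30 °C; 1 = growth at the plate median or of vehicle wells; lower values mean less growth of the strain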
Settings: S. cerevisiae deletion strains, growth OD

Measured: normalized growth

CC1=C(C(C)O)C2=NC1C=c1[nH]c(c(C)c1C(C)O)=Cc1[nH]c(c(CCC(=O)O)c1C)C=c1[nH]c(c(C)c1CCC(=O)O)=C2 (configuration not stated)
inactive: locus YAL013W, strain DEP1, hits give low values 0.937 | locus YAL021C, strain ccr4, hits give low values 0.982 | locus YAL026C, strain drs2, hits give low values 0.988 | locus YAL030W, strain snc1, hits give low values 0.995 | locus YBL061C, strain skt5, hits give low values 0.986 | locus YBR009C, strain hhf1, hits give low values 0.986 | locus YBR021W, strain FUR4, hits give low values 0.998 | locus YBR023C, strain chs3, hits give low values 0.986 | locus YBR171W, strain sec66, hits give low values 0.994 | locus YBR229C, strain ROT2, hits give low values 1 | locus YBR231C, strain swc5, hits give low values 0.988 | locus YBR279W, strain paf1, hits give low values 1.01 | locus YCL011C, strain gbp2, hits give low values 0.994 | locus YCL016C, strain dcc1, hits give low values 0.986 | locus YCL029C, strain bik1, hits give low values 1.02 | locus YCL061C, strain MRC1, hits give low values 0.989 | locus YCL069W, strain vba3, hits give low values 0.99 | locus YCR088W, strain abp1, hits give low values 0.985 | locus YDL005C, strain med2, hits give low values 0.995 | locus YDL035C, strain GPR1, hits give low values 0.976 | locus YDL040C, strain nat1, hits give low values 0.998 | locus YDL074C, strain BRE1, hits give low values 0.956 | locus YDL101C, strain DUN1, hits give low values 0.999 | locus YDL185W, strain tfp1, hits give low values 1 | locus YDL192W, strain arf1, hits give low values 0.989 | locus YDR001C, strain nth1, hits give low values 1 | locus YDR069C, strain doa4, hits give low values 0.999 | locus YDR101C, strain arx1, hits give low values 1.01 | locus YDR137W, strain rgp1, hits give low values 1.04 | locus YDR150W, strain NUM1, hits give low values 0.997 | locus YDR159W, strain sac3, hits give low values 0.946 | locus YDR162C, strain NBP2, hits give low values 0.897 | locus YDR195W, strain ref2 0.935 | locus YDR297W, strain sur2, hits give low values 0.986 | locus YDR318W, strain mcm21, hits give low values 1.01 | locus YDR334W, strain swr1, hits give low values 0.993 | locus YDR335W, strain msn5, hits give low values 1 | locus YDR388W, hits give low values 1.02 | locus YDR392W, strain spt3, hits give low values 0.839 | locus YDR502C, strain sam2, hits give low values 0.977 | locus YEL003W, strain gim4, hits give low values 0.977 | locus YEL037C, strain rad23, hits give low values 1 | locus YEL061C, strain CIN8 (second series), hits give low values 0.996 | locus YEL061C, strain CIN8, hits give low values 0.995 | locus YER015W, strain faa2, hits give low values 1.01 | locus YER016W, strain bim1, hits give low values 0.989 | locus YER110C, hits give low values 1.03 | locus YER111C, strain swi4, hits give low values 0.986 | locus YER155C, strain BEM2 (second series), hits give low values 0.998 | locus YER155C, strain BEM2, hits give low values 0.995 | locus YER167W, strain BCK2, hits give low values 0.96 | locus YFR010W, strain ubp6, hits give low values 0.999 | locus YGL078C, strain dbp3, hits give low values 1.03 | locus YGL086W, strain mad1, hits give low values 0.968 | locus YGL167C, strain pmr1, hits give low values 0.995 | locus YGL173C, strain kem1, hits give low values 0.983 | locus YGL227W, strain vid30, hits give low values 0.993 | locus YGL240W, strain doc1, hits give low values 0.945 | locus YGL248W, strain PDE1, hits give low values 1.01 | locus YGL253W, strain hxk2, hits give low values 1 | locus YGR078C, strain PAC10, hits give low values 0.984 | locus YGR135W, strain pre9, hits give low values 0.973 | locus YGR252W, strain gcn5, hits give low values 1 | locus YHR013C, strain ard1, hits give low values 0.931 | locus YHR027C, strain rpn1, hits give low values 1 | locus YHR030C, strain SLT2, hits give low values 1.01 and 1.06 | locus YHR079C, strain IRE1 (second series), hits give low values 1.01 | locus YHR079C, strain IRE1, hits give low values 1.05 | locus YHR094C, strain hxt1, hits give low values 1.02 | locus YHR129C, strain ARP1, hits give low values 1 | locus YHR142W, strain chs7, hits give low values 1.01 | locus YHR200W, strain rpn10, hits give low values 0.986 | locus YIL066C, strain RNR3, hits give low values 0.98 | locus YIL073C, strain SPO22, hits give low values 1.12 | locus YIL125W, strain kgd1, hits give low values 1.02 | locus YIR030C, strain dcg1, hits give low values 1.01 | locus YJL092W, strain hpr5, hits give low values 0.992 | locus YJL095W, strain BCK1 (second series), hits give low values 0.994 | locus YJL095W, strain BCK1, hits give low values 0.982 and 1.06 | locus YJL115W, strain asf1, hits give low values 0.977 | locus YJL129C, strain trk1, hits give low values 0.949 | locus YJL134W, strain LCB3, hits give low values 1 | locus YJL154C, strain vps35, hits give low values 0.995 | locus YJL164C, strain tpk1, hits give low values 0.986 | locus YJL166W, strain qcr8, hits give low values 0.966 | locus YJL168C, strain set2, hits give low values 1 | locus YJL187C, strain SWE1 (second series), hits give low values 1
